# High-throughput results: PubChem, The Scripps Research Institute Molecular Screening Center
# ADAM17 inh = ADAM17 inhibitors, primary screen, biochemical, QFRET. Disintegrin and metalloproteinase domain-containing protein 17 (Homo sapiens), P78536. recombinant ADAM17, EDANS/DABCYL FRET peptide cleavage. inhibition, % at 6.95 µM. 0.83% of 370,000 active. AID 720648, 2013;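 active = inhibition above the mean of compounds lying between control limits plus 3 SD, set per campaign, cut at about 8.5% in these data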;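 note: 0% = DMSO-only wells as the low control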
# Target sequence (P78536 215-824 limits assumed): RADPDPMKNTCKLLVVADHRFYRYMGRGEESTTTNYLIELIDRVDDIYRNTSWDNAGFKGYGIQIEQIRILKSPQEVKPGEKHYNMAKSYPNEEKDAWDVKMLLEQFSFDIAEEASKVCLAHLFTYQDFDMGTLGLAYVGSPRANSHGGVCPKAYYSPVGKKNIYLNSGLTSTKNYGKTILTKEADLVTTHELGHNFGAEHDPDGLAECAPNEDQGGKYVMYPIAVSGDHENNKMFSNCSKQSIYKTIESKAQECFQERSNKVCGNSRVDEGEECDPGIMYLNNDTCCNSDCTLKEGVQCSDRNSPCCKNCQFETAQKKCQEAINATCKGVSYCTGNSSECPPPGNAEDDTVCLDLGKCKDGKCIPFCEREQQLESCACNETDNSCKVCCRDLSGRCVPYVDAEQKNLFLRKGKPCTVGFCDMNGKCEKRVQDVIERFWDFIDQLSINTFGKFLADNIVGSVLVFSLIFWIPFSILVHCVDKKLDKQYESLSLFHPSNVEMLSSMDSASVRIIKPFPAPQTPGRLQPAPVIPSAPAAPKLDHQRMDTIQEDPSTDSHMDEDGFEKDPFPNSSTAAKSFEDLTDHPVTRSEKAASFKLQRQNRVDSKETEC
# KLK7 zymogen act = proKLK7 zymogen activators, primary screen, biochemical, fluorescence intensity; AID 652039, 2013; purified proKLK7, EDANS-DABCYL substrate fluorescence; 100% is mature enzyme control, 0% vehicle; 0.9% of 370,000 active; activation, % at 7 µM;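 active = activation above the mean of all tested compounds plus 3 SD, computed per campaign excluding outliers beyond control limits, cut at about 13% in these data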
# ADAM10 inh = human ADAM10 inhibitors, primary screen, biochemical, QFRET, HTS | Disintegrin and metalloproteinase domain-containing protein 10 (Homo sapiens), O14672 | recombinant ADAM10, EDANS/DABCYL FRET peptide cleavage, 3 h | inhibition, % at 7 µM | 0.62% of 370,000 active | AID 720582, 2013;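 active = inhibition above a per-campaign cutoff equal to the mean of compounds falling between control-based bounds plus 3 SD, cut at about 20% in these data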;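 note: 0% = DMSO wells while the 100% control is not disclosed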
# PLCb3 inh = human PLC-beta3 inhibitors, primary screen, biochemical, fluorescence; inhibition, % at 12.2 µM; Purified PLC-beta3, fluorogenic substrate; 0.18% of 370,000 active; in the data active = inhibition above about 11%;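 note: 0% = median of compound wells on plate and 100% = full blocker control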
# sPLA2-III inh = human group III sPLA2 inhibitors, primary screen, biochemical, QFRET, BODIPY PC-A2 liposome substrate | 0.56% of 370,000 active | Group 3 secretory phospholipase A2 (Homo sapiens), Q9NZ20 | QFRET BODIPY PC-A2 liposome hydrolysis, fluorescence | inhibition, % at 12.2 µM;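 active = inhibition above mean plus 3 SD of compounds lying within the high and low control bounds, cut at about 19% in these data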;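 note: 0% = median of test compound wells and 100% = no enzyme DMSO wells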
# PLCg1 inh = PLC-gamma1 enzyme inhibitors, primary screen, biochemical, fluorescence, purified enzyme; 0.84% of 370,000 active; 1-phosphatidylinositol 4,5-bisphosphate phosphodiesterase gamma-1 (Homo sapiens), P19174; AID 720700, 2013; inhibition, % at 12.2 µM; fluorogenic substrate; in the data active = inhibition above about 9.5%
# hGIII sPLA2 conf = human group III sPLA2 inhibitors, confirmation, biochemical, QFRET, triplicate; shares compounds with sPLA2-III inh; recombinant hGIII-sPLA2, BODIPY PC-A2 QFRET fluorescence; inhibition, % at 12.2 µM; 34% of 2,000 active;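 active = mean inhibition across triplicates above the hit cutoff set in the earlier primary screen, cut at about 19% in these data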;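 note: 0% = enzyme with DMSO and 100% = DMSO wells lacking enzyme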
# BODIPY interf = 535nm fluorescence optical interference, confirmation, artefact control for HGIII-sPLA2 inhibitor project, biochemical, QFRET. shares compounds with sPLA2-III inh. BODIPY FL product fluorescence interference. inhibition, % at 12.2 µM. 8.5% of 2,000 active;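 active = average inhibition above the solvent-only control mean plus 3 SD, cut at about 6% in these data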;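 note: 0% = DMSO with substrate plus product and 100% = DMSO with substrate alone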
# 535nm interf DR = 535nm fluorescence optical interference, dose response, artefact control for HGIII-sPLA2 inhibitor project, biochemical, QFRET; shares compounds with sPLA2-III inh; BODIPY FL product fluorescence interference, cell-free; IC50, µM; 240 tested, under 10 active;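 active = IC50 at or below 10 µM; inactive = IC50 above 10 µM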
# Numbers without * were called inactive; nt = not tested or not shown; ! = not confirmed by another sample. Compounds with a hit are over-represented: about 3.4% of the library has one in this group of screens.
SMILES,ADAM17 inh,KLK7 zymogen act,ADAM10 inh,PLCb3 inh,sPLA2-III inh,PLCg1 inh,hGIII sPLA2 conf,BODIPY interf,others
O=C(Nc1ccc2nc(-c3ccccc3)[nH]c2c1)c1ccco1,-16,1,-63,-66,1,-57,nt,nt,
CCOc1ccc(CCN2CN(C3CCCCC3)CNC2=S)cc1OCC,0,-1,0,-3,18,1,nt,nt,
CCn1cc(CNC(=O)c2c(-c3c(Cl)cccc3Cl)noc2C)c(C)n1,-1,0,-5,2,21*,-1,0,-1,
Cc1oc2c(c(C)nn2-c2ccccc2)c(=O)c1Cl,2,1,7,-1,1,6,nt,nt,
O=c1cc(CN2CCN(S(=O)(=O)c3ccc4ccccc4c3)CC2)nc2sccn12,-6,0,-15,-49,-7,-38,nt,nt,
COc1cc2cnncc2cc1OC,-3,0,-9,1,3,1,nt,nt,
CCCCc1ccc(NC(=S)NCCc2ccc(F)cc2)cc1,7,0,9,1,-4,-9,nt,nt,
CC(=O)Nc1ccc(NC(=O)c2csc([C@@H]3O[C@H](CO)[C@H](O)[C@H](O)[C@H]3O)n2)cc1,-4,0,-12,2,-2,-1,nt,nt,
COc1cc(N2CCC(O)CC2)ccc1Nc1cc(Nc2ccccc2S(=O)(=O)C(C)C)c2cc[nH]c2n1,1,0,-7,-34,15,-23,nt,nt,
COc1ccccc1NC(=O)NNC(=O)c1ccc2ccccc2c1O,-160,-3,-458,-108,30*,-74,36*,5,535nm interf DR=>122
COc1ccc(N2CCN(S(=O)(=O)c3ccc(OC)c(C(=O)N4CCCC4)c3)CC2)cc1,-3,0,5,-6,8,2,nt,nt,
CC(c1ccccc1)N(NC(=O)C(O)(c1ccccc1)c1ccccc1)C(=O)c1ccccc1 (centres undefined),-6,0,5,-1,22*,-1,13,-19,
Cc1ccc(S(=O)(=O)c2nc(-c3ccccc3)oc2NCc2cccnc2)cc1,0,0,7,-12,-12,-8,nt,nt,
COC(=O)c1nc(NNC(=O)c2ccccc2)sc1-c1ccccc1,6,0,16,-8,30*,4,30*,0,
COc1ccc2c(c1)C1NC(=S)NC(C)(O2)C1C(=O)Nc1ccc(Cl)cc1 (centres undefined),2,0,2,-2,20*,-1,15,-3,
COC(=O)c1cc(=O)nc(NN=C(C)C)s1,-4,0,-8,-7,9,-3,nt,nt,
CC12CCC(C(=O)N(CSC(=S)N/N=C\c3ccccc3O)C1=O)C2(C)C (centres undefined),7,-1,6,-6,28*,-9,36*,4,
CCOC(=O)c1c(C)[nH]c(C(=O)COC(=O)/C=C/c2ccc(OC(F)F)cc2)c1C,-4,1,-2,-6,5,-4,nt,nt,
O=C(NCC(c1ccccc1)c1ccccc1)[C@H](Cc1ccccc1)NC1(C(=O)NC2CCCCC2)CCC1,-1,nt,2,3,-4,-2,nt,nt,
COc1cc(N=c2ssnc2Cl)c(OC)cc1Cl,2,0,8,-1,23*!,4,33*,1,535nm interf DR=>122
CN(c1ccccc1)c1cc(=O)[nH]c(=O)[nH]1,-9,0,-1,-5,28*,-5,-1,-3,
N#Cc1c(C(F)(F)F)cc(-c2ccco2)nc1SCc1ccccn1,-81,1,-222,-189,20*,-147,6,-11,
O=C(NNc1nc(-c2ccccc2)cs1)c1ccccc1,6,-1,14,-13,35*,-6,33*,7.3*,
FC(F)(F)c1cccc(CC2CN(Cc3ccccc3)Cc3ccccc3N2c2cc(Cl)cc(Cl)c2)c1 (centres undefined),3,-13,-3,-42,27*,-35,-4,3,
COC(=O)C1=CC(=O)N2CCN=C2S1,-22,-6,-72,-7,-4,-5,nt,nt,
SMILES,ADAM17 inh,KLK7 zymogen act,ADAM10 inh,PLCb3 inh,sPLA2-III inh,PLCg1 inh,hGIII sPLA2 conf,BODIPY interf,others
COc1ccc(N2CCN(C(=S)NC(=O)c3cccs3)CC2)c([N+](=O)[O-])c1,-3,-1,-4,-12,26*,-2,28*,2,
CCOC(=O)c1sc(NC(C)=O)nc1C,-6,0,0,-1,23*,-1,3,-8,
O=C(NNc1nc2ccc(Cl)cc2s1)c1cc(-c2cccs2)nc2ccccc12,-80,6,-353,-129,28*,-89,35*,13*,
O=C(OCc1ccccc1)C1=NNC2C(=O)N(c3ccccc3)C(=O)C12 (centres undefined),-1,0,-3,-8,23*,1,1,-3,
C[C@H]1C(=O)CC[C@@]23CCCN2C(=O)CCC[C@@H]13,-8,nt,-8,3,12,3,nt,nt,
Cc1cc(C)n(CC(O)COc2ccccc2[N+](=O)[O-])n1 (centres undefined),-2,1,-5,-1,22*,2,-5,-7,
Nc1nc(-c2ccccc2)c(N=Nc2ccc(Cl)cc2)s1,0,-1,-2,-2,19*,1,34*,7.1*,
CCCCNC(=S)NNC(=O)c1nn(C)c(C)c1Cl,-4,0,14,4,23*,0,21*,0,
O=C(NNC(=S)Nc1cccc(C(F)(F)F)c1)c1ccccc1Cl,4,1,7,-6,24*,-4,24*,4,
OCC1OC(Oc2c[nH]c3ccccc23)C(O)C(O)C1O (centres undefined),-25,1,-75,-26,6,-15,nt,nt,
S=c1[nH]nc(Cc2cccc3ccccc23)o1,-1,1,-2,-6,24*,-1,14,3,
